Compound activity: PubChem BioAssay, Sanford-Burnham Center for Chemical Genomics
Shown are actives, neighbours in structure and some others; about 3.1% of the full set was active somewhere.
PPC-1+TRAIL kill: compounds killing PPC-1 cancer cells with TRAIL present, primary screen, TRAIL potentiator project, ATPLite luminescence, uHTS | AID 1443, 2008 | PPC-1 cells + TRAIL, ATPLite viability luminescence | cell killing (% activity), % at 4 µM or 5 µM | 220,000 compounds, 0.41% hits;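 active means cell killing above 50% in the first pass at 4 µM, then a duplicate retest at 5 µM averaging 50% or more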;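 further: plate controls were cells with TRAIL plus DMSO for no effect and medium-only wells lacking cells for full effect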
HIF-2a inh: HIF-2a reporter inhibitors, primary screen, luminescence, 786-0 RCC cells. 786-0 RCC cells HIF-2a reporter, luciferase luminescence, overnight. inhibition, % at 18.8 µM. 360,000 compounds, 0.72% hits. AID 624352, 2012;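 active means inhibition of the luminescence signal of 40% or more relative to plate controls, in a single-dose primary screen at 18.75 µM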
TRAIL sens C8: viability loss with TRAIL in NB7+C8 cells, primary screen, TRAIL sensitizer project, cell-based, ATPlite luminescence; 360,000 compounds, 1% hits; inhibition (viability loss, TRAIL sensitization), % at 10 µM;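 active means compounds causing at least 50% loss of cell viability in the single-dose screen, relative to plate controls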
Peg3 promoter: Peg3 promoter-driven luciferase inhibitors, primary screen, cell-based, HeLa, luciferase luminescence; HeLa PEG-Prom luciferase reporter, overnight; inhibition, % at 20 µM; 360,000 compounds, 1.7% hits;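 active means inhibition of at least 50% at 20 µM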
CF NFkB inh: inhibitors of PAF-induced NF-kB signaling, primary screen, cell-based, GFP fluorescence, uHTS | KKLEB NF-kB-GFP reporter, GFP fluorescence overnight | inhibition, % at 5 µM | 360,000 compounds, 0.86% hits | AID 588850, 2011;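 active means at least 50% inhibition at 5 µM, scaled per plate between neutral and stimulator controls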;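 further: PAF is a Pseudomonas aeruginosa culture filtrate used as stimulus; plate controls were PAF-stimulated DMSO wells for no effect and unstimulated DMSO wells for full effect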
KKLEB tox: cytotoxicity in KKLEB CF airway cells, primary screen, cytotoxicity control for CF NF-kB inhibitor project, cell-based, uHTS, fluorescence assay plates. activity change (cytotoxicity), % at 5 µM. KKLEB CF airway cells viability, ATPlite luminescence, overnight; hits give low values; cells stimulated with P. aeruginosa culture filtrate. 360,000 compounds, 0.36% hits. AID 602141, 2011;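 active means corrected activity change at or below -50% at 5 µM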
Mdm2 MdmX conf: retested Mdm2-MdmX interaction blockers, confirmation, cell-based, luminescence, single concentration, set 2 | 740 compounds, 99% hits | shares compounds with HIF-2a inh | SaOS-2 split-luciferase Mdm2/MdmX complementation | inhibition, % at 8 µM | AID 504601, 2011;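 active means mean inhibition of the luminescence signal across two replicates at or above 26 percent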
Target sequence (O15151 whole entry, looked up): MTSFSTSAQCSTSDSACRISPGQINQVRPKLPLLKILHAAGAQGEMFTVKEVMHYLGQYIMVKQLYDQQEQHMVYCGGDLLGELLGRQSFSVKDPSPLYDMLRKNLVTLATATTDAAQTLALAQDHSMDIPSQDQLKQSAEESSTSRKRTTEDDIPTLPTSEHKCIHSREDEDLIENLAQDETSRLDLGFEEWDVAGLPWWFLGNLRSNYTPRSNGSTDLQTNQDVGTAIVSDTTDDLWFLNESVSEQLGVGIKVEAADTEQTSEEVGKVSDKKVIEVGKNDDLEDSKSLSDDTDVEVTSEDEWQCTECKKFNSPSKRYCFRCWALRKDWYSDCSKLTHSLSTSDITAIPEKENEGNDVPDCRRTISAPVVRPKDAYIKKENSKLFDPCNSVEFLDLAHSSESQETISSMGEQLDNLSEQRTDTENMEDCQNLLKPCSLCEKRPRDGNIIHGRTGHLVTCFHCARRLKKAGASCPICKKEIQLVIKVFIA
Target sequence (Q00987 whole entry, looked up): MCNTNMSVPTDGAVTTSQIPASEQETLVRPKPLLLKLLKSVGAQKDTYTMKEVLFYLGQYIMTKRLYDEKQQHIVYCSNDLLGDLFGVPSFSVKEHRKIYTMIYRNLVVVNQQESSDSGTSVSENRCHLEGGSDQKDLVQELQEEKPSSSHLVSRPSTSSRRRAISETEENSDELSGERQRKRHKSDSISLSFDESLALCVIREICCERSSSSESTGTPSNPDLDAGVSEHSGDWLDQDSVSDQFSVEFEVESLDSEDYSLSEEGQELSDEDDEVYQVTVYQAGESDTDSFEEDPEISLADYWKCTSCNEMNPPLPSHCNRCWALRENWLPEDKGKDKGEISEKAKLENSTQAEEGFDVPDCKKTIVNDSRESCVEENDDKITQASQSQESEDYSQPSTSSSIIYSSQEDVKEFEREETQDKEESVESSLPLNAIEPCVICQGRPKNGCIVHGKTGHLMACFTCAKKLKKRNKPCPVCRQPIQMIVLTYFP
HIF-2a conf: HIF-2a reporter inhibitor retest, confirmation, luminescence, 786-0 RCC cells; shares compounds with HIF-2a inh; HIF-2a luciferase reporter luminescence, overnight; inhibition, % at 18.8 µM; 1,800 compounds, 56% hits; AID 651580, 2012;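 active means mean inhibition across four replicates of at least 40 percent at the single tested concentration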
HIF-1a cs: HIF-1a luciferase reporter signal reduction – MiaPaCa-2 cells, single concentration, counter-screen for HIF-2a inhibitor project, confirmation; 1,800 compounds, 72% hits; inhibition, % at 18.8 µM; MiaPaCa-2 HIF-1a luciferase reporter, desferoxamine, overnight; shares compounds with HIF-2a inh;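 active means mean inhibition of the reporter signal across four replicates at the single tested dose of 50% or more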
An asterisk follows results filed as active; nt = no result shown.

SMILES	PPC-1+TRAIL kill	HIF-2a inh	TRAIL sens C8	Peg3 promoter	CF NFkB inh	KKLEB tox	HIF-2a conf	HIF-1a cs	others
Cc1nn(-c2ccccc2Cl)c(Cl)c1/C=N/Nc1cccc(C(=O)O)c1	40.5	58.2*	77.7*	-38.3	1.0	-16.1	51.7*	-98.7
C=C(C(=O)c1ccccc1)C(CC(=O)c1ccccc1)c1ccccc1 (configuration not stated)	4.8	94.7*	16.6	99.5*	52.2*	-54.6*	56.6*	102.6*	Mdm2 MdmX conf=102.5*
COC(=O)[C@H](Cc1ccccc1)NC(=O)NCCc1ccc(OC)cc1	nt	15.1	-10.4	14.0	10.5	0.3	nt	nt
N#Cc1c(NCCCO)nc(-c2ccccc2)c2c1CCCC2	3.9	10.9	-1.1	17.0	19.4	-11.2	nt	nt
COc1ccc(C(=O)C(=O)N2CCN(c3ccccc3F)CC2)cc1	nt	-7.0	-4.0	nt	nt	nt	nt	nt
C[n+]1cccc(O)c1SCc1ccccc1	nt	6.0	-14.9	-6.5	19.0	-19.9	nt	nt
CCOC(=O)c1c2c(n(C)c1C)C(=O)C(=O)c1ccc(Br)cc1-2	nt	11.5	96.6*	101.0*	97.3*	-78.4*	nt	nt	Mdm2 MdmX conf=97.5*
Cc1ccc2c(c1)c1ccc3c(c1n2C)C(=O)C=CC3=O	20.3	78.8*	58.5*	107.4*	-1.9	-3.3	nt	nt	Mdm2 MdmX conf=101.7*
CC(O)[C@H]1CN=C(N)N1CCc1cc(C(F)(F)F)cc(C(F)(F)F)c1 (some centres not stated)	-18.3	-1.8	-4.4	3.0	4.6	0.0	nt	nt
Cc1cc(C2(c3ccc(O)c(C)c3)C(=O)Nc3ccccc32)ccc1O	-5.8	44.9*	1.3	80.0*	-0.2	4.3	22.4	69.3*
NNC(=O)CCN1CCCCC1	35.0	69.5*	24.6	-6.0	-3.2	-3.3	3.0	-0.8
CCN(CC(=O)Nc1ccc2c(c1)OCCO2)C(=O)/C=C/c1ccccc1	21.6	-82.2	1.1	-48.5	22.7	-25.5	nt	nt
O=C(NC(=S)NC12CC3CC(CC(C3)C1)C2)c1ccc(F)cc1	nt	-234.0	-0.9	-348.5	-21.8	-4.5	nt	nt
O=C(COC(=O)CCCOc1ccc(Cl)cc1Cl)NCc1ccccc1	-3.7	64.1*	5.3	-3.1	-23.0	5.3	63.1*	53.7*
COc1ccc(CCNC(=O)COC(=O)c2cc(=O)[nH]c3ccccc23)cc1	nt	-9.6	-7.5	-10.0	-7.5	4.9	nt	nt
COc1ccccc1N1CCN(C2CCCN(C(=O)CC(F)(F)F)C2)CC1 (configuration not stated)	nt	-3.9	6.3	10.4	-16.5	5.3	nt	nt
COc1cc(-c2coc3c(C(=O)NCc4ccc(C(F)(F)F)cc4)cccc23)ccc1O	nt	-13.1	13.2	-1.6	-14.9	-9.8	nt	nt
COc1ccc(C2=CC(=O)N(Nc3ccccc3)C2=O)cc1	14.5	33.6	-18.7	39.7	28.6	2.5	nt	nt
Nc1nc(N)c2c(ccc3c2ccn3Cc2cccc([N+](=O)[O-])c2)n1	nt	89.1*	96.6*	99.8*	16.6	-41.5	12.0	104.6*
CCOc1ccc(/C=C/[N+](=O)[O-])c2ccccc12	-6.6	88.8*	43.4	99.0*	7.1	-23.3	39.2	105.0*
COc1ccc(C(=O)c2c(C(F)(F)F)oc3c2C(=O)c2ccccc2C3=O)cc1	20.7	27.1	97.5*	99.4*	88.4*	-82.6*	nt	nt	Mdm2 MdmX conf=97.2*
Cc1ccc(C2C(C#N)=C(N)N(c3ncn[nH]3)C3=C2C(=O)CC(C)(C)C3)cc1 (configuration not stated)	7.6	44.0*	-6.9	8.7	8.2	-3.5	3.5	-0.3
O=C1NC[C@H](CCCCN2CCN(Cc3ccccc3)C(=O)C2=O)N(CC2CCCCC2)C1=O	nt	5.3	-4.7	nt	nt	nt	nt	nt
CC(=O)Nc1cc(-c2cccc(C(=O)NCCN(C)C)c2)cn2c(-c3cccc(C(F)(F)F)c3)cnc12	nt	94.9*	65.0*	98.9*	-78.9	-29.5	0.8	104.7*
C[C@@H]1CN([C@@H](C)CO)S(=O)(=O)c2ccc(Br)cc2O[C@H]1CN(C)Cc1ccc(-c2ccccc2)cc1	nt	10.8	6.2	50.0	24.2	-7.3	nt	nt
SMILES	PPC-1+TRAIL kill	HIF-2a inh	TRAIL sens C8	Peg3 promoter	CF NFkB inh	KKLEB tox	HIF-2a conf	HIF-1a cs	others
COc1ccc(NC(=O)CN(C)C(=O)C2(c3ccccc3)CCCC2)cc1	nt	51.1*	11.7	45.4	-107.8	4.6	32.5	15.1
COCCN(CCOC)c1nc(-c2ccc(C)cc2)nc2ccccc12	nt	-47.3	7.7	-3.6	-4.0	-14.2	nt	nt
COc1cccc(-c2sc3ccc(OC)cc3c2C#CC2(O)CCCCC2)c1	nt	-6.0	1.2	-0.1	30.8	-14.4	nt	nt
O=C(CSC(=S)N1CCCC1)c1ccccc1	nt	-94.5	16.5	-145.4	2.3	-13.0	nt	nt
Cc1ccc(-c2csc3ncnc(Sc4nnc(CN5CCCCCC5=O)o4)c23)cc1	-7.0	94.3*	14.2	106.2*	93.3*	9.0	99.5*	103.5*
CN(C)CCC(O)(c1ccccc1)c1ccccc1Cl (configuration not stated)	nt	-10.8	22.5	5.2	-18.4	22.1	nt	nt
CCOC(=O)[C@H]1[C@H]2COc3ccccc3[C@@H]2N2C(=O)CNC(=O)[C@@]12C	nt	8.1	-11.1	-2.6	-15.6	-0.1	nt	nt
Oc1cc(OCc2ccccc2)ccc1-c1[nH]ncc1-c1ccccc1	-1.1	57.3*	-8.2	17.7	-5.1	4.2	-12.5	13.1
O=C(O)c1cccc(NC(=O)c2ccc3c(c2)C(=O)N(C2CCCCC2)C3=O)c1	nt	-48.8	7.8	-24.3	6.5	-11.6	nt	nt
Cc1ccc(/C=C/C(=O)c2ccc([N+](=O)[O-])o2)cc1	nt	nt	nt	nt	nt	nt	nt	nt	Mdm2 MdmX conf=103.2*
COc1cccc(NC(=O)Nc2nnc(-c3ccccc3SCc3ccccc3)s2)c1	6.5	-4.4	9.9	4.2	6.3	-15.3	nt	nt
CCOC(=O)C(C(=O)OCC)C(=O)c1cccc2ccc3ccccc3c12	nt	4.4	-3.5	17.1	-20.4	-13.4	nt	nt
